High-throughput results deposited in PubChem BioAssay by several laboratories.
Sampled rows, rich in hits. Any-hit rate of the full collection: about 3.8%.
PfHsp90 set2 = growth inhibition of PfHsp90-expressing yeast, primary screen, antimalarial PfHsp90 inhibitor project, S. cerevisiae, BacTiter-Glo luminescence, single point, set 2. BacTiter-Glo ATP, 48 h; yeast lacking PDR1 and PDR3 efflux regulators. inhibition, % at 9.4 µM. 310,000 tested, 0.32% active. AID 504621, 2011;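 active = every replicate shows inhibition above about 80%, whatever the replicate mean, limit read from the data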;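 also: 0% = DMSO neutral controls and 100% = 20 µM radicicol positive controls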
B2AR ag = beta2AR agonists driving receptor internalization, primary screen, cell-based, FAP fluorogen, flow cytometry. Am2.2-beta2AR cells. response, % (concentration not given with the values). 340,000 tested, 0.43% active. Beta-2 adrenergic receptor (Homo sapiens), P07550;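 active = response above a set limit, near 3 SD of response in nonfluorescent compounds, cut at about 42% in these data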
Target sequence (P07550 whole entry, looked up): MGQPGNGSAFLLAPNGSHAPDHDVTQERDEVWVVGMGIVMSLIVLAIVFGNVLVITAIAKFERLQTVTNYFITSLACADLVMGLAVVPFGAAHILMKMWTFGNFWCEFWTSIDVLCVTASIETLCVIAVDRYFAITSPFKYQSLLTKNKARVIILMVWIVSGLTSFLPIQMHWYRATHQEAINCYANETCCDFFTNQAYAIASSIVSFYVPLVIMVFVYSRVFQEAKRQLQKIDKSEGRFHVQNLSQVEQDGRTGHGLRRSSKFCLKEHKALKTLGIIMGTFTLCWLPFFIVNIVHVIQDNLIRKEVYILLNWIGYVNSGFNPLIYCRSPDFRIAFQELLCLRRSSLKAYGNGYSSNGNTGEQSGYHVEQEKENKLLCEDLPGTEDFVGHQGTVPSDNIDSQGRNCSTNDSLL
tim10-1 inh = growth inhibitors of tim10-1 mutant yeast, primary screen, luminescence, uHTS; 330,000 tested, 2.2% active; S. cerevisiae tim10-1 ts strain growth, BacTiter-Glo, 24 h; inhibition, % at 20 µM;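 active = inhibition of at least 40%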;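 also: mutant grown at 25 °C; 0% = DMSO wells with yeast and 100% = wells holding no yeast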
TIM10 inh = growth inhibitors of isogenic TIM10 control yeast, primary screen, counter-screen for tim10-1 yeast inhibitor project, luminescence, uHTS | inhibition, % at 10 µM | S. cerevisiae TIM10 strain growth, BacTiter-Glo luminescence, 24 h | 330,000 tested, 1.4% active | AID 463195, 2010;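 active = inhibition of 40% or more at the single tested concentration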;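 also: wild-type TIM10 isogenic control strain grown at permissive 25 °C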
tim23-1 inh = growth inhibitors of tim23-1 mutant yeast, primary screen, luminescence, uHTS; AID 463212, 2010; S. cerevisiae tim23-1 growth, BacTiter-Glo luminescence, 24 h; inhibition, % at 20 µM; 330,000 tested, 1.3% active;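 active = growth inhibition of the mutant yeast at or above 50%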;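 also: temperature-sensitive mutant grown at 25 °C; plate controls were DMSO-treated mutant yeast for no effect and medium wells lacking yeast for full effect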
tim10-1 confirm = growth inhibitors of tim10-1 mutant yeast, confirmation, single concentration, luminescence, S. cerevisiae; 7,400 tested, 56% active; inhibition, % at 20 µM; shares compounds with tim10-1 inh; S. cerevisiae tim10-1 ts strain growth, BacTiter-Glo, 24 h; AID 463213, 2010;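 active = inhibition of yeast growth at or above a set limit in either of two repeat tests at 20 µM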;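 also: tim10-1 mutant grown at permissive 25 °C to find synthetic lethal compounds; 0% = DMSO yeast wells and 100% = medium wells without yeast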
Starred values were filed as active, the others as inactive; · = not tested or not shown.

SMILES	PfHsp90 set2	B2AR ag	tim10-1 inh	TIM10 inh	tim23-1 inh	tim10-1 confirm
O=C(NNc1nc2ccccc2s1)Nc1ccc(F)cc1	-71.8	0.3	27.7	10.3	-0.2	·
CN(Cc1ccccc1)C(=O)c1ccc(NC(=O)Cc2cccc(NC(=O)C3CCN(C(=O)C4CCCC4)CC3)c2)cc1	-14.3	-11.3	7.1	-3.1	13.0	·
CCc1ccc(-c2cc3c(=O)n(CC(=O)NCCCN4CCC(Cc5ccccc5)CC4)nc(C)n3n2)cc1	-1.9	16.0	52.8*	-38.3	35.9	-79.8
Oc1c(Cl)cc(Cl)cc1/C=C/c1ccc2cccc(O)c2n1	19.9	-14.7	43.2*	25.7	29.9	33.1*
COc1ccc(-c2csc(NC(=O)C3COc4ccccc4O3)n2)cc1OC (stereo not given)	-57.2	-6.2	43.1*	16.3	39.4	30.9
COc1cc(C(=O)Nc2ccc(Cl)c(C(F)(F)F)c2)cc(OC)c1OC	44.9	12.9	42.8*	35.9	44.3	53.3*
CC(C)Sc1oc(-c2ccco2)nc1S(=O)(=O)c1ccccc1	-8.6	0.6	41.3*	30.1	49.1	30.2
C/C(=N\Nc1nc(N2CCCCC2)nc(N2CCOCC2)n1)c1cccs1	2.4	2.9	6.7	5.2	11.2	·
COc1ccc(/C(N)=N/OC(=O)CCC2CCCC2)cc1OC	-30.1	4.1	45.7*	8.7	20.1	36.8*
O=C(Nc1ccccc1F)N1CCc2ccccc2C1	-4.8	19.2	3.1	14.5	15.2	·
Nc1c(C(=O)NCc2ccc3c(c2)OCO3)c2nc3ccccc3nc2n1CCCN1CCOCC1	-13.5	3.5	43.7*	4.5	8.1	29.4
CSc1ccc(/C=C/C(=O)c2c(O)cc(C)oc2=O)cc1	15.5	8.1	46.9*	33.2	44.1	38.5*
C=CCN1C(=O)/C(=c2\sc3nc(=O)c(Cc4ccccc4Cl)nn3c2=O)c2ccccc21	-9.5	9.0	15.0	17.9	17.2	·
O=C1c2cccc3c(N4CCCCC4)ccc(c23)C(=O)N1CCO	-9.3	-46.1	46.1*	28.5	40.8	29.4
Cc1ccc(-c2cc(C(=O)Nc3cc(C)ccc3C)[nH]n2)c(O)c1	-82.9	5.4	7.5	-3.6	-13.6	·
O=C(COC(=O)CCS(=O)(=O)c1ccc(F)cc1)NC1CCCCC1	-7.2	-5.4	11.2	3.6	7.7	·
O=C(NCCc1ccc(Cl)cc1)c1ccc(S(=O)(=O)N2CCCC2)cc1	1.8	1.1	47.8*	33.0	23.9	44.9*
Cc1ccc2nc(NC(=O)C3CCCN(S(=O)(=O)c4cccc5nsnc45)C3)sc2c1 (stereo not given)	-12.2	4.3	41.2*	31.8	25.9	20.4
O=C(Nc1ccc(N2CCCC2)c(Cl)c1)c1ccc([N+](=O)[O-])o1	0.5	29.0	·	·	·	·
COc1ccc(-c2nc3ccccc3c(=O)n2N)cc1	-0.1	-10.3	6.8	2.8	10.2	·
O=c1oc2c(CN3CCOCC3)c(O)c(Cl)cc2c2c1CCCC2	-4.8	3.4	0.6	-3.9	2.1	·
Cc1cc(C)c(NC(=O)c2cccc3c2C(=O)N(C2CCCCC2)C3)c(C)c1	-32.9	6.0	49.3*	18.5	33.4	14.0
CCn1c(=O)c(C(=O)NCCc2ccccc2)c(O)c2ccccc21	20.3	-58.0	-6.7	10.6	-4.1	·
Cc1nc(N2CCC(C)CC2)c2c(C)c(C(=O)Nc3ccc4c(c3)OCCO4)sc2n1	10.9	7.3	41.5*	16.6	40.1	12.3
COc1cccc(/C=N/Nc2nc(Nc3ccccc3)nc(-n3nc(C)cc3C)n2)c1O	·	10.7	45.2*	14.2	41.5	27.4
SMILES	PfHsp90 set2	B2AR ag	tim10-1 inh	TIM10 inh	tim23-1 inh	tim10-1 confirm
COc1ccc(C(CNC(=O)COc2cccc(C(F)(F)F)c2)N2CCCC2)cc1 (stereo not given)	29.7	11.4	3.9	12.1	-1.6	·
CC(C)(C)NC(=O)C(c1ccc(F)cc1)N(C(=O)CCC(=O)Nc1ccccn1)C1CCCC1 (stereo not given)	0.5	-1.5	6.1	2.0	18.6	·
OCC1OCOC2C(CO)OCOC12 (stereo not given)	0.3	-15.3	·	·	·	·
CCCCOc1ccc(C(=O)NNC(=O)c2cnccn2)cc1OC	·	0.9	15.3	8.1	10.5	·
O=S(=O)(/C=C/c1ccccc1)n1cnc2ccccc21	-0.7	4.9	44.4*	37.6	29.0	32.3*
COC(=O)CCCCCC(CCC(=O)OC)NC(C)=O (stereo not given)	-1.4	-2.4	12.1	-18.8	-11.8	·
N=c1n(Cc2ccccc2)c2ccccc2n1CC(O)COc1ccc(Cl)cc1Cl (stereo not given)	-24.0	28.9	40.0*	18.0	6.9	-1.5
COc1cccc(OC)c1C(=O)Nc1ccc(Br)c(C(=O)c2ccccc2)c1	2.3	0.5	40.6*	5.0	34.7	9.3
CCOc1cc(/C=N/O)cc(Br)c1OCc1ccc(Cl)cc1	-2.1	5.1	53.5*	-10.7	-18.5	26.9
O=[N+]([O-])c1c(C(Cl)Cl)nn(-c2ccccc2)c1N1CCOCC1	-34.9	4.5	43.6*	29.2	44.2	35.1*
CCCCCCCSc1nsc(N)n1	·	-1.0	45.4*	23.8	43.3	20.6
C/C(=N\Nc1nc(N2CCCCCC2)nc(N2CCCCCC2)n1)c1ccccc1	5.9	18.1	40.1*	39.9	36.1	27.9
CC(C)Nc1nc(-c2ccccc2)nc(-n2ccnc2)n1	·	-10.9	40.5*	28.6	33.6	13.8
C=CCn1c(SCC(=O)N2CCCCC2)nnc1-c1ccncc1	·	-6.9	6.5	8.0	-2.6	·
CCn1c(CN2CCN(c3ccc(Cl)cc3)CC2)nc2ccccc21	38.5	-5.8	52.4*	35.7	36.5	33.6*
O=C(Nc1cccc2cccnc12)c1ccc2c(c1)OCCO2	0.8	-7.6	41.0*	12.1	40.9	29.8
Cc1ccc(S(=O)(=O)Nc2c(C)ccc3nsnc23)cc1	8.3	-1.0	42.4*	-4.6	33.2	14.1
Cc1cc(Cl)ccc1NC(=O)CCC(=O)N/N=C/c1cc([N+](=O)[O-])ccc1O	4.0	23.3	2.4	-14.4	-18.0	·
CC(C)n1nc(C(=O)OCC(=O)NCCc2ccc(S(N)(=O)=O)cc2)c2ccccc2c1=O	·	4.0	·	·	·	·
Cc1cc(C)c2c(-n3cccc3)c(C(=O)NNS(=O)(=O)c3ccc(Cl)cc3)sc2n1	-16.8	5.8	43.4*	31.6	40.5	32.5*
CCOc1ccc(C(=O)Nc2nnc(S(=O)(=O)Nc3ccccc3C)s2)cc1	-14.6	-1.8	-0.1	-8.0	12.1	·
COc1cccc(CNC(=O)CCl)c1	6.9	4.0	0.2	-1.8	-3.6	·
Oc1cccc2ccc(/C=C/c3cccs3)nc12	-138.6	35.1	41.0*	18.9	41.0	18.0
